Cav3 T inh: Cav3.2 calcium influx blockers – cell-based, Fluo-4 calcium fluorescence, FDSS, MLSMR library, primary screen. Cav3.2-expressing cells; stronger effect = lower value. B-score at 10 µM. 100,000 compounds, 4% hits;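 active means single-dose well whose peak fluorescence ratio is a statistical outlier from its plate by either plate-standardised score or position-corrected B-score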
CYP2C9 inh: blockers of cytochrome P450 2C9 activity – biochemical, luminescence, ADME assay, primary screen; P11712; CYP2C9 Supersomes, luciferin-H conversion; inhibition, % at 5 µM; 96,000 compounds, 20% hits; AID 777, 2007;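 active means blocking of liver enzyme CYP2C9 beyond about 50% at 5 µM, limit read from the data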
Target sequence (P11712 whole entry, looked up): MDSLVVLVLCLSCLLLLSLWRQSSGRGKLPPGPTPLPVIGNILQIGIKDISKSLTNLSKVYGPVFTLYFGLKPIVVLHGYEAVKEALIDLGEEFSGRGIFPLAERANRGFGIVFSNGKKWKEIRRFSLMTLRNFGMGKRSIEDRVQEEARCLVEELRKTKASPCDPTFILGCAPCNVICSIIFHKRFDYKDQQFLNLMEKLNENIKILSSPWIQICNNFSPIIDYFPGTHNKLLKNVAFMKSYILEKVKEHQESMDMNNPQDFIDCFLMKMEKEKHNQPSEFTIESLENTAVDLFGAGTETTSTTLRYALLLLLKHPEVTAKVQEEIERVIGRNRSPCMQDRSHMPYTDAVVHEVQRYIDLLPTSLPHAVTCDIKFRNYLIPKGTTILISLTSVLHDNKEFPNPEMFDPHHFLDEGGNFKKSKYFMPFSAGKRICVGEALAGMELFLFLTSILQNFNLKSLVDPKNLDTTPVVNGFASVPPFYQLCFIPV
PTK2B oligo ant: antagonists of Pyk2 self-association, primary screen, Q293 cells, FERM NanoBiT luminescence, HTS. 99,000 compounds, 0.83% hits. z-score (the deposit names both 25 µM and 10 µM). stronger effect = lower value. Protein-tyrosine kinase 2-beta (Homo sapiens), Q14289;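 active means Z-score of -3 or lower, scaled per plate to the spread of control and sample wells; inactive means z-score above -3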;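 further: negative z-score means lost luminescence so less FERM oligomerization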
CYP2C19 inh: blockers of cytochrome P450 2C19 activity – biochemical, luminescence, ADME assay, primary screen | P33261 | inhibition, % at 5 µM | 96,000 compounds, 21% hits | CYP2C19 Supersomes, luciferin-H EGE luminescence, 30 min | AID 778, 2007;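 active means CYP2C19 inhibition above a set limit at 5 µM in the primary screen, cut at about 50% in these data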;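 further: plate controls were negative control wells for no effect and 2.5 mM tranylcypromine positive control for full effect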
CYP2C19 activ: human CYP2C19 activators, primary screen, biochemical, luminescence | 96,000 tested, under 10 active | recombinant CYP2C19, luciferin-H EGE luminescence; stronger effect = higher value; 0 = fully inhibited enzyme, 1 = untreated enzyme | activation factor at 5 µM | Cytochrome P450 2C19 (Homo sapiens), P33261 | AID 1025, 2008;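 active means activation factor of at least 2 at 5 µM in the primary screen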;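 further: 0 = wells with 2.5 mM tranylcypromine and 1 = vehicle-only wells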
CYP2C9 activ: human CYP2C9 activators, primary screen, biochemical, luminescence; recombinant CYP2C9, luciferin-H conversion; stronger effect = higher value; factor 1 = untreated enzyme, 0 = blocked; 96,000 compounds, 1.4% hits; activation factor at 5 µM; Cytochrome P450 2C9 (Homo sapiens), P11712;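 active means activation factor of 2 or more for CYP2C9 at a 5 µM dose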;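 further: 0 = sulfaphenazole-blocked wells and 1 = vehicle-only wells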
An asterisk follows results filed as active; · = no result shown. The list is not random: actives were taken first. Their share in the collection is about 27%.

SMILES	Cav3 T inh	CYP2C9 inh	PTK2B oligo ant	CYP2C19 inh	CYP2C19 activ	CYP2C9 activ
CCCCc1nc(SCC(=O)Nc2ccc(S(N)(=O)=O)cc2)n[nH]1	·	39.2	0.61	19.5	0.8	0.6
COc1cccc(-c2nc(SC)nc3sc(C(=O)NC(C)(C)C)c(N)c23)c1	-0.61	·	·	·	·	·
CNC(=O)C(C)NS(=O)(=O)c1ccc(F)cc1 (configuration not stated)	-0.599	-3.7	0.93	80.7*	0.2	1
CN(CC(=O)N1CCN(c2ccccn2)CC1)S(=O)(=O)c1cccc2nsnc12	·	·	0.59	·	·	·
CCCc1nc2c(o1)CC(CC(C)SCC)CC2=O (configuration not stated)	·	42.1	0.4	51.2*	0.5	0.6
CCOC(=O)C1CCCN(Cc2cc(Br)c(OC)cc2OC)C1 (configuration not stated)	0.313	4.9	-0.67	84.4*	0.2	1
C=CCn1c(N)c(C(=O)NCC2CCCO2)c2nc3ccccc3nc21 (configuration not stated)	-2.27	42.2	-1.45	10.7	0.9	0.6
Cn1c(=O)[nH]c(=O)c2c1nc(N1CCOCC1)n2CC(O)COc1ccc2ccccc2c1 (configuration not stated)	0.326	23.8	0.07	29.9	0.7	0.8
O=C(Cc1ccc(Nc2nc3ccc(Br)cc3[nH]2)cc1)NCCc1cccs1	-3.16*	93.8*	·	67.1*	0.3	0.1
Cc1nc2ccccc2n1C(=O)c1cc(-c2ccc(Br)cc2)nc2ccccc12	·	78.8*	0.73	16.8	0.8	0.2
NC1=NC(c2ccc(F)cc2)n2c(nc3ccccc32)N1 (configuration not stated)	-0.487	6.8	0.23	67.3*	0.3	0.9
Cc1cc(S(=O)(=O)NC2CCCC2)ccc1F	1.17	11.6	-0.62	25.8	0.7	0.9
Cc1ccc(-c2nnc(CSc3nnc(COc4ccccc4)n3-c3ccc(C)cc3)o2)cc1	-5.48*	70.7*	0.84	36.5	0.6	0.3
CC(Sc1nc2ccccc2[nH]1)C(=O)O (configuration not stated)	0.027	-4.0	0.78	-6.1	1.1	1
CN1[C@@H]2CC[C@H]1CC(OC(=O)C(CO)c1ccccc1)C2 (some centres not stated)	-0.0471	·	·	·	·	·
COc1ccc(C)cc1S(=O)(=O)Nc1cc(Cl)ccc1Cl	-1.92	·	-0.48	·	·	·
N#Cc1ccccc1NC(=O)c1ccc2c(Cl)c3c(nc2c1)CCCC3	·	·	-0.4	·	·	·
CN(C)CCCNc1oc(-c2ccc(Cl)cc2)nc1C#N	0.882	·	0.17	·	·	·
COC(=O)c1c(-c2ccc(OC)c(OC)c2)csc1N	-1.49	45.5	1.16	60.1*	0.4	0.5
O=C(Cc1nc2ccccc2[nH]1)NCc1ccco1	·	7.7	0.38	18.1	0.8	0.9
COC(=O)c1[nH]c(=O)c2ccccc2c1OCc1ccccc1	-0.0294	10.4	-0.57	20.3	0.8	0.9
CCOC(=O)c1cc(NC(=O)N2CCCCC2)c(C)nc1C	0.00187	-9.5	-0.64	10.6	0.9	1.1
CC1=C(C(=O)OC(C)C)C(C)C(C(=O)OC(C)C)=C(C)N1	-3.49	92.3*	-2.86	100.4*	0	0.1
COC(=O)c1ccc(N2CCC(C)CC2)c(N)c1	-0.346	47.9	-0.56	60.1*	0.4	0.5
Cc1cnn(C(=O)c2ccccc2Br)c1	0.691	-8.0	·	30.4	0.7	1.1
SMILES	Cav3 T inh	CYP2C9 inh	PTK2B oligo ant	CYP2C19 inh	CYP2C19 activ	CYP2C9 activ
CCCSc1nc(C)c(-c2csc(C(C#N)=C3CCCC3)n2)cc1C#N	-0.588	27.5	-0.36	12.9	0.9	0.7
CCOC(=O)C(NCc1ccc(F)cc1)(NC(=O)c1ccccc1)C(F)(F)F (configuration not stated)	-1.58	·	0.07	·	·	·
O=C(CCCN1C(=O)CSc2ncccc21)N1CCN(Cc2ccccc2)CC1	0.997	19.0	·	17.8	0.8	0.8
CCC(=O)Nc1cccc(NC(=O)c2cccc([N+](=O)[O-])c2)c1	-0.284	6.8	0.66	-0.3	1	0.9
Cc1csc(NC(=O)CSc2nnc(-c3ccccc3)o2)n1	-0.0527	13.0	0.49	24.4	0.8	0.9
COC(=O)Cn1c(C(F)(F)F)nc2ccccc21	0.358	·	0.38	·	·	·
Cc1ccc(C(=O)CSc2nnnn2C(C)C)c(C)c1	-1.74	34.5	1.3	76.7*	0.2	0.7
O=C(Nc1ccc2nccnc2c1)c1cnccn1	0.0339	2.2	1.06	51.0*	0.5	1
Cc1cccc(-c2noc(CN(C(=O)C34CC5CC(CC(C5)C3)C4)C(C)C)n2)c1	-0.334	37.8	-0.48	-6.2	1.1	0.6
CCOc1cccc(/C(O)=C2/C(=O)C(=O)N(Cc3cccnc3)C2c2ccco2)c1 (configuration not stated)	1.2	65.3*	0.89	5.6	0.9	0.3
Cc1ccc(C(=O)Nc2cc(C(C)C)c(O)c(C(C)C)c2)cc1	·	·	-1.57	·	·	·
Cc1c(N=Cc2c(O)n(Cc3ccco3)c(=O)c3ccccc23)c(=O)n(-c2ccccc2)n1C	-0.289	81.4*	-1.95	56.1*	0.4	0.2
CCOC(=O)Cc1cc(=O)[nH]c(/N=C(\N)Nc2ccc(C)cc2C)n1	-2.85	9.4	-0.27	16.0	0.8	0.9
CCOC(=O)C1=C(C)NC2=C(C1c1ccc([N+](=O)[O-])cc1)S(=O)(=O)c1ccccc12 (configuration not stated)	-1.97	62.1*	-3.05*	5.6	0.9	0.4
CC1=C(C(=O)OC(C)C)C(c2coc3ccccc3c2=O)C2=C(CCCC2=O)N1 (configuration not stated)	0.312	62.4*	0.15	46.4	0.5	0.4
Cc1nc2ccc(NC(=O)c3cccc(S(=O)(=O)N4CC(C)OC(C)C4)c3)cc2s1 (configuration not stated)	-0.202	66.2*	-1.8	71.1*	0.3	0.3
O=C(NCc1ccc(F)cc1)C(c1ccncc1)N(C(=O)c1csnn1)C1CC1 (configuration not stated)	0.302	18.8	-0.21	53.5*	0.5	0.8
O=S(=O)(NC1CC1)c1ccc(S(=O)(=O)N2CCCc3ccccc32)cc1	-3.76	78.4*	-1.1	89.5*	0.1	0.2
Cc1cc(C(=O)Nc2ccccc2)oc1C	-0.275	-7.4	-0.28	24.4	0.8	1.1
COc1ccc(Cl)cc1N(CC(=O)Nc1ccccc1SC)S(C)(=O)=O	-2.7	85.7*	-0.86	92.2*	0.1	0.1
CC(=O)N1CCC2(CC1)C(C#N)=C(N)Oc1n[nH]c(CSc3ccc(C)cc3)c12	0.802	52.9*	-0.13	41.2	0.6	0.5
CCCCCCc1cc2cc(-c3nnc(-c4cc(OC)c(OC)c(OC)c4)o3)c(=O)oc2cc1O	-3.25	·	·	·	·	·
